Here are results for 37 compounds from PubChem BioAssay (Tox21).

Records with an inconclusive call do not appear. Activity calls are given as the source filed them. Unless noted, calls come from the whole dose curve; as a rule, active = well fitted cell-killing curve with a large enough effect in the repeat runs; inconclusive = weak or mixed curves, or effect the other way; inactive = no such curve, though single readings can be large or run the other way.

The first assay in a line: qHTS assay for small molecule agonists of the antioxidant response element (ARE) signaling pathway - cell viability counter screen (AID 743203; calls by dose curve; note: nearly all actives have a fitted effect of over 55% in size). The following applies: ARE-bla HepG2 viability, CellTiter-Glo luminescence, 16 h; series mostly up to 73.3 µM. The method in brief: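 Luminescence read-out (CellTiter-Glo, 30 min at room temperature) measured cell viability in the same wells as the ARE beta-lactamase reporter. HepG2 ARE-bla cells were treated with compounds for 16 hrs at 37C/5% CO2.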
(In qHTS, concentration-response curves come from the screen itself.)
In the case of `NS(=O)(=O)c1cc(C(=O)O)c(NCc2ccco2)cc1Cl`, the compound was called inactive.

Regarding `CC(C)(Oc1ccc(C2CC2(Cl)Cl)cc1)C(=O)O` (stereo unspecified), the compound was classed as inactive.

Turning to `O=C(O)c1cc(N=Nc2ccc(S(=O)(=O)Nc3ccccn3)cc2)ccc1O`, the result was inactive.

Consider `O=C(O)c1cccc([N+](=O)[O-])c1`, for which the compound was classed as inactive.

`CC(=O)NS(=O)(=O)c1ccc(N)cc1`: the compound was called inactive.

Regarding `C1N2CN3CN1CN(C2)C3`, the compound was called inactive.

`CCCNC(=O)NS(=O)(=O)c1ccc(Cl)cc1`: the result was inactive.

On to `Nc1ccc(C(=O)O)cc1`, for which the result was inactive.

`CNC[C@H](O)c1cccc(O)c1`: the outcome was inactive.

On to `O=C(O)/C=C\C(=O)O`, for which the outcome was inactive.

As for `CC1(C)[C@@H]2CC[C@@]1(C)C(=O)C2`, the call was inactive.

`O=NO`: the call was inactive.

As for `Cn1c(=O)c2[nH]cnc2n(C)c1=O`, the outcome was inactive.

As for `CCCCOC(=O)CC(CC(=O)OCCCC)(OC(C)=O)C(=O)OCCCC`, the compound was called inactive.

With `OC(Cn1cncn1)(Cn1cncn1)c1ccc(F)cc1F`, the compound was called inactive.

As for `O=S(=O)(O)NC1CCCCC1`, the outcome was inactive.

Take `CC(O)C(=O)O` (stereo unspecified): the outcome was inactive.

Turning to `O=c1cc[nH]c(=S)[nH]1`, the compound was called inactive.

Consider `Oc1ccc(/C=C/c2cc(O)cc(O)c2)cc1`, for which the compound was classed as inactive.

Consider `Cn1cc[nH]c1=S`, for which the compound was called inactive.

Consider `C/C=C/c1ccc(OC)cc1`, for which the outcome was inactive.

Turning to `CCCC(O)C(CC)CO` (stereo unspecified), the result was inactive.

On to `CCCCC1C(=O)N(c2ccccc2)N(c2ccccc2)C1=O`, for which the result was inactive.

As for `O=C(c1ccccc1)C(O)c1ccccc1` (stereo unspecified), the compound was called inactive.

In the case of `Nc1ccn([C@H]2CC[C@@H](CO)O2)c(=O)n1`, the result was inactive.

Regarding `NC(N)=O`, the result was inactive.

`Cc1ccc(C)c(OCCCC(C)(C)C(=O)O)c1`: the result was inactive.

For `O=C(O)CCCCC(=O)O`, the call was inactive.

`CC(O)CN(CCN(CC(C)O)CC(C)O)CC(C)O` (stereo unspecified): the outcome was inactive.

For the compound `COc1c2occc2cc2ccc(=O)oc12`, the outcome was inactive.

In the case of `C[C@]12C=CC(=O)C=C1CC[C@@H]1[C@@H]2[C@@H](O)C[C@@]2(C)[C@H]1CC[C@]2(O)C(=O)CO`, the call was inactive.

As for `N=C(N)c1ccc(OCCCCCOc2ccc(C(=N)N)cc2)cc1`, the result was inactive.

`COc1ccc2[nH]cc(CCNC(C)=O)c2c1`: the outcome was inactive.

As for `CC(=O)OCC(COC(C)=O)OC(C)=O`, the result was inactive.

Regarding `O=C(c1ccccc1)c1ccccc1`, the compound was classed as inactive.

Take `O=C(O)c1cccnc1`: the compound was classed as inactive.

The next assay in a line: qHTS assay for small molecule activators of the heat shock response signaling pathway - cell viability counter screen (AID 743209). Note: nearly all actives have a fitted effect of over 50% in size. The following applies: HSE-bla HeLa viability, CellTiter-Glo luminescence, 5 h; series mostly up to 62.6 µM. Summed up: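 HSE-bla HeLa; 1500 cells/well; overnight 37 C, 5% CO2; compound 5 h 37 C; LiveBLAzer B/G substrate 2.5 h RT; CellTiter-Glo 30 min RT; luminescence.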
`NS(=O)(=O)c1cc(C(=O)O)c(NCc2ccco2)cc1Cl`: the compound was called inactive.

On to `CC(C)(Oc1ccc(C2CC2(Cl)Cl)cc1)C(=O)O` (stereo unspecified), for which the outcome was inactive.

Consider `O=C(O)c1cc(N=Nc2ccc(S(=O)(=O)Nc3ccccn3)cc2)ccc1O`, for which the compound was classed as inactive.

Take `O=C(O)c1cccc([N+](=O)[O-])c1`: the outcome was inactive.

Take `CC(=O)NS(=O)(=O)c1ccc(N)cc1`: the result was inactive.

`C1N2CN3CN1CN(C2)C3`: the compound was called inactive.

As to `CCCNC(=O)NS(=O)(=O)c1ccc(Cl)cc1`, the call was inactive.

In the case of `Nc1ccc(C(=O)O)cc1`, the outcome was inactive.

Turning to `CNC[C@H](O)c1cccc(O)c1`, the call was inactive.

Take `O=C(O)/C=C\C(=O)O`: the call was inactive.

Consider `CC1(C)[C@@H]2CC[C@@]1(C)C(=O)C2`, for which the compound was classed as inactive.

Regarding `O=NO`, the compound was called inactive.

As to `O=C1CN(/N=C/c2ccc([N+](=O)[O-])o2)C(=O)N1`, the result was inactive.

As to `Cn1c(=O)c2[nH]cnc2n(C)c1=O`, the call was inactive.

For `CCCCOC(=O)CC(CC(=O)OCCCC)(OC(C)=O)C(=O)OCCCC`, the compound was called inactive.

On to `OC(Cn1cncn1)(Cn1cncn1)c1ccc(F)cc1F`, for which the compound was classed as inactive.

Take `O=S(=O)(O)NC1CCCCC1`: the call was inactive.

In the case of `CC(O)C(=O)O` (stereo unspecified), the result was inactive.

Consider `O=c1cc[nH]c(=S)[nH]1`, for which the outcome was inactive.

`Oc1ccc(/C=C/c2cc(O)cc(O)c2)cc1`: the compound was classed as inactive.

On to `Cn1cc[nH]c1=S`, for which the compound was classed as inactive.

With `C/C=C/c1ccc(OC)cc1`, the outcome was inactive.

With `CCCC(O)C(CC)CO` (stereo unspecified), the call was inactive.

Regarding `CCCCC1C(=O)N(c2ccccc2)N(c2ccccc2)C1=O`, the call was inactive.

For `O=C(c1ccccc1)C(O)c1ccccc1` (stereo unspecified), the compound was called inactive.

In the case of `Nc1ccn([C@H]2CC[C@@H](CO)O2)c(=O)n1`, the result was inactive.

For the compound `NC(N)=O`, the outcome was inactive.

On to `Cc1ccc(C)c(OCCCC(C)(C)C(=O)O)c1`, for which the call was inactive.

Regarding `O=C(O)CCCCC(=O)O`, the compound was classed as inactive.

With `CC(O)CN(CCN(CC(C)O)CC(C)O)CC(C)O` (stereo unspecified), the compound was classed as inactive.

`COc1c2occc2cc2ccc(=O)oc12`: the call was inactive.

On to `C[C@]12C=CC(=O)C=C1CC[C@@H]1[C@@H]2[C@@H](O)C[C@@]2(C)[C@H]1CC[C@]2(O)C(=O)CO`, for which the result was inactive.

`N=C(N)c1ccc(OCCCCCOc2ccc(C(=N)N)cc2)cc1`: the outcome was inactive.

As to `COc1ccc2[nH]cc(CCNC(C)=O)c2c1`, the compound was classed as inactive.

Regarding `CC(=O)OCC(COC(C)=O)OC(C)=O`, the compound was called inactive.

Take `O=C(c1ccccc1)c1ccccc1`: the result was inactive.

Regarding `O=C(O)c1cccnc1`, the compound was classed as inactive.

Another assay in a line: qHTS assay for small molecule activators of the heat shock response signaling pathway (AID 743210; active = well fitted activation curve with a large enough effect in the signal ratio in the repeat runs, with a control signal flat, not every such curve was filed as active; the % refers to the signal ratio). The following applies: HeLa HSE-bla reporter, beta-lactamase ratio, 5 h; series mostly up to 62.6 µM. The method in brief: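 Activation of heat shock element-controlled beta-lactamase expression is measured in HeLa cells by LiveBLAzer FRET fluorescence, with compound exposure lasting 5 h at 37 C and substrate loading 2.5 h at room temperature.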
In the case of `NS(=O)(=O)c1cc(C(=O)O)c(NCc2ccco2)cc1Cl`, the result was inactive.

Consider `CC(C)(Oc1ccc(C2CC2(Cl)Cl)cc1)C(=O)O` (stereo unspecified), for which the result was inactive.

With `O=C(O)c1cc(N=Nc2ccc(S(=O)(=O)Nc3ccccn3)cc2)ccc1O`, the result was inactive.

In the case of `O=C(O)c1cccc([N+](=O)[O-])c1`, the result was inactive.

With `CC(=O)NS(=O)(=O)c1ccc(N)cc1`, the outcome was inactive.

On to `C1N2CN3CN1CN(C2)C3`, for which the result was inactive.

For the compound `CCCNC(=O)NS(=O)(=O)c1ccc(Cl)cc1`, the outcome was inactive.

Regarding `Nc1ccc(C(=O)O)cc1`, the outcome was inactive.

On to `O=C(O)/C=C\C(=O)O`, for which the outcome was inactive.

As to `CC1(C)[C@@H]2CC[C@@]1(C)C(=O)C2`, the outcome was inactive.

Take `O=NO`: the result was inactive.

On to `O=C1CN(/N=C/c2ccc([N+](=O)[O-])o2)C(=O)N1`, for which the outcome was inactive.

For `Cn1c(=O)c2[nH]cnc2n(C)c1=O`, the result was inactive.

For `CCCCOC(=O)CC(CC(=O)OCCCC)(OC(C)=O)C(=O)OCCCC`, the result was inactive.

Regarding `O=S(=O)(O)NC1CCCCC1`, the outcome was inactive.

Consider `CC(O)C(=O)O` (stereo unspecified), for which the result was inactive.

For the compound `O=c1cc[nH]c(=S)[nH]1`, the outcome was inactive.

`Oc1ccc(/C=C/c2cc(O)cc(O)c2)cc1`: the outcome was inactive.

With `Cn1cc[nH]c1=S`, the outcome was inactive.

As for `C/C=C/c1ccc(OC)cc1`, the outcome was inactive.

As for `CCCC(O)C(CC)CO` (stereo unspecified), the result was inactive.

As for `CCCCC1C(=O)N(c2ccccc2)N(c2ccccc2)C1=O`, the result was inactive.

For the compound `O=C(c1ccccc1)C(O)c1ccccc1` (stereo unspecified), the result was inactive.

As for `Nc1ccn([C@H]2CC[C@@H](CO)O2)c(=O)n1`, the outcome was inactive.

Consider `NC(N)=O`, for which the outcome was inactive.

In the case of `Cc1ccc(C)c(OCCCC(C)(C)C(=O)O)c1`, the result was inactive.

As to `CC(O)CN(CCN(CC(C)O)CC(C)O)CC(C)O` (stereo unspecified), the result was inactive.

On to `C[C@]12C=CC(=O)C=C1CC[C@@H]1[C@@H]2[C@@H](O)C[C@@]2(C)[C@H]1CC[C@]2(O)C(=O)CO`, for which the outcome was inactive.

For the compound `N=C(N)c1ccc(OCCCCCOc2ccc(C(=N)N)cc2)cc1`, the result was inactive.

With `COc1ccc2[nH]cc(CCNC(C)=O)c2c1`, the result was inactive.

For the compound `CC(=O)OCC(COC(C)=O)OC(C)=O`, the result was inactive.

`O=C(c1ccccc1)c1ccccc1`: the result was inactive.

On to `O=C(O)c1cccnc1`, for which the result was inactive.
